This is part of a sample that, as a whole, favours compounds with a hit. Of some 79,000 tested, about 15% had one in any assay. Cut-off read from the data, not from the text of the source: active = growth inhibition above about 70%; inactive = the rest.
What was measured:
[1] = NCI Yeast Anticancer Drug Screen. Data for the rad50 strain (AID 155);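 note: 0% = growth of vehicle-only cultures of the same strain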; conditions: S. cerevisiae rad50 strain growth inhibition; at 50.0 µM; stronger effect = higher value
In short: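 Growth of the mutant yeast was measured after compound exposure and referenced to vehicle-treated cultures.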

[2] = NCI Yeast Anticancer Drug Screen. Data for the mec2-1 strain (AID 157); conditions: S. cerevisiae mec2-1 strain, at 50.0 µM, stronger effect = higher value
In short: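 Yeast mec2-1 mutant treated with compound. Readout: growth inhibition vs vehicle controls.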

[3] = NCI Yeast Anticancer Drug Screen. Data for the sgs1 mgt1 strain (AID 161);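 note: 0% = growth of cultures given vehicle only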; conditions: S. cerevisiae sgs1 mgt1 strain, at 50.0 µM, stronger effect = higher value
In short: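 Test agents were incubated with a DNA-repair-mutant yeast strain. Growth was then read and compared against vehicle-treated controls.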

[4] = NCI Yeast Anticancer Drug Screen. Data for the cln2 rad14 strain (AID 165);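 note: 0% = growth equal to vehicle treated cultures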; conditions: S. cerevisiae cln2 rad14 strain, at 50.0 µM, stronger effect = higher value
In short: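 cln2 rad14 yeast strain; compound exposure; growth inhibition read vs vehicle controls.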

[5] = NCI Yeast Anticancer Drug Screen. Data for the bub3 strain (AID 167); conditions: S. cerevisiae bub3 mutant strain, at 50.0 µM, stronger effect = higher value
In short: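 Whole-cell yeast assay. The mutant strain was incubated with compounds, and growth inhibition was determined by comparison with vehicle-treated cells.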

[6] = NCI Yeast Anticancer Drug Screen. Data for the mlh1 rad18 strain (AID 175); conditions: S. cerevisiae mlh1 rad18 strain growth inhibition; at 50.0 µM; stronger effect = higher value
In short: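 Yeast w/ defined DNA-repair lesions; compound exposure; growth vs vehicle controls → % inhibition.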

Measured: growth inhibition

O=C(NCc1ccccc1)NC(c1ccccc1)(c1ccccc1)c1ccccc1
inactive: [1] 28.9% | [2] 14.2% | [3] 34.6% | [4] 11.8% | [5] -4.25% | [6] 30.9%

COC(=O)C1C(O)CCC2CN3CCc4c([nH]c5cccc(OC)c45)C3CC21 (stereo unspecified)
inactive: [1] -3.7% | [2] -14.8% | [3] 14.3% | [4] 7.85% | [5] 2% | [6] -78.7%

COc1ccc(NC(=O)Oc2ccccc2C(N)=O)c(Cl)c1
inactive: [1] -2.05% | [2] 10.8% | [3] 3.65% | [4] 4.6% | [5] 18.4% | [6] 9.75%

N#Cc1nc(Nc2cccc3ccccc23)sc1N
inactive: [1] 8.2% | [2] 14.8% | [3] 20.9% | [4] 12.1% | [5] 15.7% | [6] 51.1%

CCCCC(CC)C1OCC(O)CO1 (stereo unspecified)
inactive: [1] 8.8% | [2] 3.3% | [3] 2.55% | [4] 5.1% | [5] -13.2% | [6] -14.3%

C=C(Br)CNC(=O)c1ccccc1
inactive: [1] 7.5% | [2] -3.45% | [3] -1.35% | [4] -39.4% | [5] 21.4% | [6] 5.2%

CC1(C(=O)O)CCCCCCC1O (stereo unspecified)
inactive: [1] 10.2% | [2] 9.55% | [3] -2.55% | [4] 8.1% | [5] -6.1% | [6] -7.9%

CC(=O)NC(c1ccccc1)(c1ccccc1)c1ccccc1
inactive: [1] 12.1% | [2] 8.15% | [3] 14.8% | [4] 5.2% | [5] 31.1% | [6] 19.5%

O=C1c2cccc3cccc(c23)C(=O)N1Cc1ccco1
inactive: [1] 41.4% | [2] 36.2% | [3] 45% | [4] 44.5% | [5] 40.2% | [6] 24.7%

CCCCC/C(C)=N\NC(N)=S
inactive: [1] 15.6% | [2] -6.15% | [3] -15.9% | [4] 1.85% | [5] 19.8% | [6] -2.5%

Clc1ccccc1-c1nc(-c2ccncc2)no1
inactive: [1] 23.3% | [2] -14.9% | [3] -25% | [4] 34.1% | [5] 57.6% | [6] 34%

COCn1cnc2c(F)ncnc21
inactive: [1] 3.85% | [2] -1.4% | [3] -5.1% | [4] -29.1% | [5] -11.2% | [6] -3.1%

CCC(C)(N)C(=O)O (stereo unspecified)
inactive: [1] 10% | [2] 13.3% | [3] 5.1% | [4] 2.6% | [5] 18.2% | [6] 4.05%

COc1ccccc1NC(=O)C1=C(C)NC(C)=C(C(=O)Nc2ccccc2OC)C1c1cccc2ccccc12
inactive: [1] 28.4% | [2] -2.35% | [3] -18.2% | [4] 29.4% | [5] 6.65% | [6] 0.5%

COc1ccc(C(=O)CCc2cccc(NC(=O)CCCl)c2)cc1
inactive: [1] -17.6% | [2] 6.2% | [3] 6.45% | [4] -9.1% | [5] -6.85% | [6] -11.8%

Nc1ccc(Cl)c(S(=O)(=O)O)c1
inactive: [1] 21.7% | [2] -4.35% | [3] 7.05% | [4] 8.4% | [5] 10.4% | [6] 17.1%

CC(=O)C1=C(c2ccccc2)N(C2OC(CO)C(O)C(O)C2O)C(S)=C(C#N)C1c1ccc(Cl)cc1 (stereo unspecified)
inactive: [1] 42.9% | [2] 23.9% | [3] 10.1% | [4] 29.2% | [5] 25.1% | [6] 49%

Fc1ccccc1N=Cc1ccc(C=Nc2ccccc2F)cc1
inactive: [1] 3.85% | [2] -11.2% | [3] 23.9% | [4] 21.3% | [5] 45.6% | [6] 26.4%

CC(=O)/C(C)=C\c1ccc(C(C)C)cc1
inactive: [1] 8.85% | [2] -12.7% | [3] -10.9% | [4] -7.2% | [5] 10.9% | [6] -1.55%

C=C(C)COc1ccc(Nc2ccccc2)cc1
inactive: [1] 5.7% | [2] 18.4% | [3] 22% | [4] 6.65% | [5] 2.35% | [6] 34%

COC(=O)c1nc(N)nc(C(=O)OC)c1C(=O)c1cccc2ccccc12
inactive: [1] -33.5% | [2] -26.1% | [3] 1.65% | [4] -26.8% | [5] -33.3% | [6] -20.9%

Source: PubChem BioAssay (NCI)
